# Article PMC7862700, “An all-to-all approach to the identification of sequence-specific readers for epigenetic DNA modifications on cytosine”
# Columns and labels:
# Assay in all cases: DAPPL (digital affinity profiling via proximity ligation, sequencing); 10 mM Tris-HCl pH 7.5, 50 mM NaCl, 1 mM DTT, 4% glycerol, room temperature, 30 min; GST-TFs on glutathione beads, 16-mer random dsDNA library, 0.1% formaldehyde crosslink after washing; high values mean tight binding
# Conditions in all cases: protein: recombinant; tags: N-terminal GST; dsDNA, one strand shown
# [1] = molecular target: T1, ELK1 (Homo sapiens, UniProt P19419 1-428)
# T1 sequence: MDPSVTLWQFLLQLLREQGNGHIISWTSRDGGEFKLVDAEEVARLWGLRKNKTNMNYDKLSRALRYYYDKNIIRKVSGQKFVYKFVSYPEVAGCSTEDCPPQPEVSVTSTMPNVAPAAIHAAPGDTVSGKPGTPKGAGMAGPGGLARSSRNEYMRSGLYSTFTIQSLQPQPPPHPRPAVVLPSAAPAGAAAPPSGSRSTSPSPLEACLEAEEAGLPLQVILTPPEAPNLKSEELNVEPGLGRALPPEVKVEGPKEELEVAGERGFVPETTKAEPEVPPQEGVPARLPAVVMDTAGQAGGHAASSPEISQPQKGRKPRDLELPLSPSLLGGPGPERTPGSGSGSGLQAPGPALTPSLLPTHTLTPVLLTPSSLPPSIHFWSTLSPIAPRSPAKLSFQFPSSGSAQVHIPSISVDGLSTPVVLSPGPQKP
# Procedure, shortened: (§1)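 Beads coated with glutathione captured GST-fused human transcription factors that had been expressed in yeast, and the factors were then given DNA barcodes and pooled with a tag-only sample. The pools were incubated with 200 nmole of a random double-stranded 16-mer DNA library in Tris/NaCl/DTT/glycerol buffer for 30 min at room temperature, washed, crosslinked with 0.1% formaldehyde and proximity-ligated with BsaI/T4 ligase at 37 °C for 1 h. PCR amplification and Illumina NextSeq500 sequencing came last. Binding signal is each hexamer's read frequency for a factor divided by its frequency for the tag-only sample.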
# [2] = molecular target: T2, GABPA (Homo sapiens, UniProt Q06546 1-454)
# T2 sequence: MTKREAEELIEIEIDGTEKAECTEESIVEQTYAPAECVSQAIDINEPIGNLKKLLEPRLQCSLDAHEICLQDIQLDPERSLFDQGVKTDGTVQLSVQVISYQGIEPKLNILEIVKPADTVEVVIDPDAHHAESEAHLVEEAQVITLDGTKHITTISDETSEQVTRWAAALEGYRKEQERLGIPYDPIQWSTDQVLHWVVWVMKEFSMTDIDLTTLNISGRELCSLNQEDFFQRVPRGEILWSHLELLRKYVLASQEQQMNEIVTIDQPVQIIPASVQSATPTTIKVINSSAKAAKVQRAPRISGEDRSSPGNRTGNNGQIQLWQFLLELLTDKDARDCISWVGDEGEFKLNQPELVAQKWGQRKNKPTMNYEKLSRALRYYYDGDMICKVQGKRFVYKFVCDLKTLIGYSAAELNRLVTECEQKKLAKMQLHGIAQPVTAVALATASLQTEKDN
# Procedure, shortened: as §1
# [3] = molecular target: T3, ERG (Homo sapiens, UniProt P11308 1-479)
# T3 sequence: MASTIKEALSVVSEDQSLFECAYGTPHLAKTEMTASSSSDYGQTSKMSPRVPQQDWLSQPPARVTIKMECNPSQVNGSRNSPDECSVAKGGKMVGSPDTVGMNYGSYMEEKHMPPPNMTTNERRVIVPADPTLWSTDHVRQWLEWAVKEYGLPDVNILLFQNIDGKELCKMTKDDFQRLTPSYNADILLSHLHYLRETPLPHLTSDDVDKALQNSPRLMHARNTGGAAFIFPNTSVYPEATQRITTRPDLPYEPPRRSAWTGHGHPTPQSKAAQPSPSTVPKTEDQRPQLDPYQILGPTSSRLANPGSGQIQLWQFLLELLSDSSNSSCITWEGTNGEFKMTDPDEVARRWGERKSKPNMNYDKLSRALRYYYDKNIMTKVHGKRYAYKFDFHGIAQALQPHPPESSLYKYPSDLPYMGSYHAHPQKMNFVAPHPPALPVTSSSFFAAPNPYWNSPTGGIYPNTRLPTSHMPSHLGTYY
# Procedure, shortened: as §1
# [4] = molecular target: ELF1 (Homo sapiens, UniProt P32519 1-619)
# Procedure, shortened: as §1
# [5] = molecular target: T4, SPIC (Homo sapiens, UniProt Q8N5J4 1-248)
# T4 sequence: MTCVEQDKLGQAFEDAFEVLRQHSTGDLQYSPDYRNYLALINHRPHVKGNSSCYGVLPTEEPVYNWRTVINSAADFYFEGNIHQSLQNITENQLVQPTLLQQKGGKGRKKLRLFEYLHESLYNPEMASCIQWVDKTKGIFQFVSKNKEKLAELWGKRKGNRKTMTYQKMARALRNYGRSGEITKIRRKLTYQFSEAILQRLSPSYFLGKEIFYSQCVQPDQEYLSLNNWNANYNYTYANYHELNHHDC
# Procedure, shortened: as §1
# [6] = molecular target: ELF4 (Homo sapiens, UniProt Q99607 1-663)
# Procedure, shortened: as §1
# [7] = molecular target: T5, ELK4 (Homo sapiens, UniProt P28324-2 1-405)
# T5 sequence: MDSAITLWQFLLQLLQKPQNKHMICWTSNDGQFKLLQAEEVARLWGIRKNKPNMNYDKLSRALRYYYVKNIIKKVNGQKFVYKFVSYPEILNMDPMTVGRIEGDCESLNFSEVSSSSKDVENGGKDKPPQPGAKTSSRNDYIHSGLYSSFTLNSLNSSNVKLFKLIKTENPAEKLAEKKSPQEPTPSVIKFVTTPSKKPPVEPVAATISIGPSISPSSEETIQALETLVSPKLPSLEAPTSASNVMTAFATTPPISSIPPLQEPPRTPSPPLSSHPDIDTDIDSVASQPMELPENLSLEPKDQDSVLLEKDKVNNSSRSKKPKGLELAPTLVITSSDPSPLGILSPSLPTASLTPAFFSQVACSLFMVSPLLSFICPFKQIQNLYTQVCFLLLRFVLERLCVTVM
# Procedure, shortened: as §1
# [8] = molecular target: T6, ETS2 (Homo sapiens, UniProt P15036 1-469)
# T6 sequence: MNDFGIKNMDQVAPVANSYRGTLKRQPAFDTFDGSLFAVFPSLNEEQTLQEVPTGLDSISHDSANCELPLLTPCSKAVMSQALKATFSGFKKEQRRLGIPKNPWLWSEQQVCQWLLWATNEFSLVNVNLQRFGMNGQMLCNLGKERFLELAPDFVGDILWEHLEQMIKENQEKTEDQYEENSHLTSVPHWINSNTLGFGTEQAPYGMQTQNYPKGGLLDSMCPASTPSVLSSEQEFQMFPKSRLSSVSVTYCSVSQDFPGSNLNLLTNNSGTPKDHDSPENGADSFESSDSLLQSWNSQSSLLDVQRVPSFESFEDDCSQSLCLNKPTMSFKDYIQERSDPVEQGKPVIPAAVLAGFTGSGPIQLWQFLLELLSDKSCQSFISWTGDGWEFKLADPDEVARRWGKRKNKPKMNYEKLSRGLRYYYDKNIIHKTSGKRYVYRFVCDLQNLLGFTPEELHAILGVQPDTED
# Procedure, shortened: as §1
# [9] = molecular target: T7, SPDEF (Homo sapiens, UniProt O95238 1-335)
# T7 sequence: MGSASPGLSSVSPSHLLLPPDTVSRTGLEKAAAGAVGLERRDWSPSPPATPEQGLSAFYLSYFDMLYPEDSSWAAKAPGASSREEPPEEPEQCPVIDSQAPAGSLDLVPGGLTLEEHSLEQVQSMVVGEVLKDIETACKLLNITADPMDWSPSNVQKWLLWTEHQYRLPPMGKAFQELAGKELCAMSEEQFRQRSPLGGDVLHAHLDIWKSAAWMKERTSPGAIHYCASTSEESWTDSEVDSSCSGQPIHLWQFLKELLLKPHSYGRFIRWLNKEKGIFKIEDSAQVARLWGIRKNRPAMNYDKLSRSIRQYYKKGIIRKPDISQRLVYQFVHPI
# Procedure, shortened: as §1
# [10] = molecular target: T8, ETV7 (Homo sapiens, UniProt Q9Y603 1-341)
# T8 sequence: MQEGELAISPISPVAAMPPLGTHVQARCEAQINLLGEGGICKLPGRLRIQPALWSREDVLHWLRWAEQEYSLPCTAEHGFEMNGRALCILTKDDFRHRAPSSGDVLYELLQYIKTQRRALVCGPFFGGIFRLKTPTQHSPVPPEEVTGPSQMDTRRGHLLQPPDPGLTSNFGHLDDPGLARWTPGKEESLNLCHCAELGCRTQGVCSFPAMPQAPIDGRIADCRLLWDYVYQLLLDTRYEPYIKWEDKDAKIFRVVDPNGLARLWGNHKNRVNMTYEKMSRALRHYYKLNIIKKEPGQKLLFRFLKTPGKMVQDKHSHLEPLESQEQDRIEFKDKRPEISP
# Procedure, shortened: as §1
# [11] = molecular target: T9, ETV3 (Homo sapiens, UniProt P41162-2 1-143)
# T9 sequence: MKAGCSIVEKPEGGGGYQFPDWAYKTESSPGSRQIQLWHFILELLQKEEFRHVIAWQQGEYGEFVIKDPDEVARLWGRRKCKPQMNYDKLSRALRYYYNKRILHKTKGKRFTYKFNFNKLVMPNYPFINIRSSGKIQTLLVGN
# Procedure, shortened: as §1
# Chain of ELF4 (Q99607 whole entry): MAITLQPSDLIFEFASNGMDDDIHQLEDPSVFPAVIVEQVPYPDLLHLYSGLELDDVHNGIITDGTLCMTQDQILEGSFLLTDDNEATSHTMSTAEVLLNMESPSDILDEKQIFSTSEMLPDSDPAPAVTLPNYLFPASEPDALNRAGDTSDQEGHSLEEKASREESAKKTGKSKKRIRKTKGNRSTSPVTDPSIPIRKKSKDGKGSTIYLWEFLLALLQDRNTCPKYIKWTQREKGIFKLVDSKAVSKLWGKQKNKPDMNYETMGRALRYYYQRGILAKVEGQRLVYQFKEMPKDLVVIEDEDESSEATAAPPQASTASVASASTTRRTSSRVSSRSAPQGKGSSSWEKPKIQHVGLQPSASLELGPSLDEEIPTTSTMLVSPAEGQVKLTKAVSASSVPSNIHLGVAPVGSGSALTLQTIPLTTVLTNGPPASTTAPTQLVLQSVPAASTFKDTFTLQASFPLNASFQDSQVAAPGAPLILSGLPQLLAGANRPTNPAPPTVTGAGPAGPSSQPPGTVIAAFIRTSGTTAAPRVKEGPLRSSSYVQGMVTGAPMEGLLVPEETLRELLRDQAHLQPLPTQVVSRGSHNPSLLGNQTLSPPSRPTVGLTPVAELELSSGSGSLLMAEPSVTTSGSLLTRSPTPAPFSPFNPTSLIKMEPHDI
# Chain of ELF1 (P32519 whole entry): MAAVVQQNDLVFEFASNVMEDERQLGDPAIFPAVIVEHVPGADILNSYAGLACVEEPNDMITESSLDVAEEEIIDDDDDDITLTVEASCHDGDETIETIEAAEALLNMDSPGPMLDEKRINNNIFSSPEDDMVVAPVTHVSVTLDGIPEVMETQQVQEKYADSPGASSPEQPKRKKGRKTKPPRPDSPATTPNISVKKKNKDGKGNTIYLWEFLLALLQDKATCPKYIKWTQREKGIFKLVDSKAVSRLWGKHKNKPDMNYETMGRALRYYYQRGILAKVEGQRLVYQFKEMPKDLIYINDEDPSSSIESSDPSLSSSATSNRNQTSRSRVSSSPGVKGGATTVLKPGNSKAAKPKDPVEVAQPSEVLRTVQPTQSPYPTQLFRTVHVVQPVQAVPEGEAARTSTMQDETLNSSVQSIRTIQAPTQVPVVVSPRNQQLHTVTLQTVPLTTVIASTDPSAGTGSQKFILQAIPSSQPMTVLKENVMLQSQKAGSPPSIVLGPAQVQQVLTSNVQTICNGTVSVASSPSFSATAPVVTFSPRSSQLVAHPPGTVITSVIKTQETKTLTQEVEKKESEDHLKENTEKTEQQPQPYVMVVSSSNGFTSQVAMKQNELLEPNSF
sequence,measurement,setting,value
TAAGCA,binding signal,[1],"1.02 fold enrichment (6-mer frequency, TF over GST control)"
same,binding signal,[2],"1.08 fold enrichment (6-mer frequency, TF over GST control)"
same,binding signal,[3],"1.01 fold enrichment (6-mer frequency, TF over GST control)"
same,binding signal,[4],"1.07 fold enrichment (6-mer frequency, TF over GST control)"
same,binding signal,[5],"1.08 fold enrichment (6-mer frequency, TF over GST control)"
same,binding signal,[6],"1.03 fold enrichment (6-mer frequency, TF over GST control)"
same,binding signal,[7],"1.09 fold enrichment (6-mer frequency, TF over GST control)"
same,binding signal,[8],"1.07 fold enrichment (6-mer frequency, TF over GST control)"
same,binding signal,[9],"1.06 fold enrichment (6-mer frequency, TF over GST control)"
same,binding signal,[10],"1.02 fold enrichment (6-mer frequency, TF over GST control)"
same,binding signal,[11],"1 fold enrichment (6-mer frequency, TF over GST control)"
